These results are taken from the supplement of paper PMC10681739.

Assay [1] concerns the target T1, ETS1 (UniProt P14921).
T1 sequence: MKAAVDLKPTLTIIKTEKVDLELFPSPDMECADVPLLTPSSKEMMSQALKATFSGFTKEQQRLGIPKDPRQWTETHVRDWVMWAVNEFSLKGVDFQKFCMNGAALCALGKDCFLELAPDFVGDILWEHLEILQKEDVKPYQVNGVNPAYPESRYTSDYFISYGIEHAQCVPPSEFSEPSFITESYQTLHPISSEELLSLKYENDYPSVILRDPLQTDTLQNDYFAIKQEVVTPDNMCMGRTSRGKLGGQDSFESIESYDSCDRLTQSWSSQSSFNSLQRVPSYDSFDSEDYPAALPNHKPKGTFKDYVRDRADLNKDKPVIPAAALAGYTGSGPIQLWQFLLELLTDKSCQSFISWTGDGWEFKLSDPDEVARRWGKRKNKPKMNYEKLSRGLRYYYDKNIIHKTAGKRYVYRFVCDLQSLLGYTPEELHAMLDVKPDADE
The assay is described as follows: ETS1 binding intensity (PBM fluorescence), ETS1 alone (arbitrary fluorescence units); higher = stronger binding. The note with it: ETS1 concentration 1 nM; RUNX1 concentration 0 nM.

Assay [2] addresses RUNX1 (UniProt Q01196). Put plainly: RUNX1 binding intensity (PBM fluorescence), RUNX1 alone (arbitrary fluorescence units); higher = stronger binding. The conditions noted are these: RUNX1 concentration 2 nM; ETS1 concentration 0 nM. As for the experimental part:
(§1)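 Cooperative gcPBM on 36-bp genomic probes with neighbouring ETS1 and RUNX1 sites. Recombinant human RUNX1 (2 nM) was incubated alone or with ETS1 (25 nM) and detected with anti-RUNX1 antibody plus Alexa488 secondary. Values are medians over 4 replicate spots; the RUNX1+ETS1 data were normalised to the RUNX1-only data. The probes sit in constant array flanks that are not printed.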

The target in assay [3] is T1, ETS1. Put plainly: ETS1 binding intensity (PBM fluorescence) in presence of RUNX1, normalised to ETS1-only experiment (arbitrary fluorescence units); higher = stronger binding. The note with it: ETS1 concentration 1 nM; RUNX1 concentration 25 nM.
The target in assay [4] is RUNX1 (UniProt Q01196). Put plainly: RUNX1 binding intensity (PBM fluorescence) in presence of ETS1, normalised to RUNX1-only experiment (arbitrary fluorescence units); higher = stronger binding. The conditions noted are these: RUNX1 concentration 2 nM; ETS1 concentration 25 nM. Here is the method: as §1
RUNX1, sequence (Q01196 whole entry): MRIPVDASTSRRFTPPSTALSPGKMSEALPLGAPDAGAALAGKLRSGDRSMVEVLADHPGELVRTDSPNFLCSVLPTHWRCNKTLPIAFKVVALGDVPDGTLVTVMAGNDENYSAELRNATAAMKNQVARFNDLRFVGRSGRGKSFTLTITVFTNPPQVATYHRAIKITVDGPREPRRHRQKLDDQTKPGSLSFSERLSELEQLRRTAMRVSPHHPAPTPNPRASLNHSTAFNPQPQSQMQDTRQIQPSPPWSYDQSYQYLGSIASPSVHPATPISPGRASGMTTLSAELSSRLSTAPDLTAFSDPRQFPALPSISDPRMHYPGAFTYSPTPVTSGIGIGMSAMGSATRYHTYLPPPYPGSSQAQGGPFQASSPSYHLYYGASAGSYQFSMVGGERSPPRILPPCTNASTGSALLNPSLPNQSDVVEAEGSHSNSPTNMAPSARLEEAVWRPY
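For RUNX1 binding intensity (PBM fluorescence) in presence of ETS1, normalised to RUNX1-only experiment in this document: Full-length recombinant human ETS1 or RUNX1 bound to double-stranded 36-bp genomic probes on microarrays, detected by protein-specific primary antibody and Alexa488 secondary, spot fluorescence as median of four replicate spots.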
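For RUNX1 binding intensity (PBM fluorescence), RUNX1 alone in this document: Full-length recombinant human RUNX1 bound to double-stranded 36-bp genomic probes on a high-density microarray, scored as Alexa488 fluorescence per spot via anti-RUNX1 antibody, median of four replicate spots.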

In the case of GACGGCCCCAGCGGAAGTGGTTGCCTTGGTTTGCGC, the ETS1 binding intensity is 9920 in assay [1] and 10300 in assay [3]. The RUNX1 binding intensity in assay [2] is 734; in assay [4], 2190.
For TGGGGTGGTGACATGGGATGTGGTTTTGGGGTTGCA, in that order: 510, 3860, 974 and 1070.
Taken in the same sequence, the figures for GCGCACTTCCGGGCTGGTGAACGCGGTGACGTCACC were 1250, 1210, 804 and 1720.
For AACAGTCACATCCGGGGCCGAGAGGAACCGCGAACG, in that order: 1100, 2080, 894 and 1740.
On to GCAGAAGGATTTCCTGTTTCAGGCAACCACAGCGAC, for which the ETS1 binding intensity amounted to 1630 in assay [1] and 2450 in assay [3]. Also, the RUNX1 binding intensity in assay [2] amounted to 773; in assay [4], 1510.
Take AATCATTTCCTGCCCTAACGTTTGTGGTCTGCCTAG: the values for the ETS1 binding intensity in assay [1] and in assay [3] were 728 and 1720, respectively. Further, the RUNX1 binding intensity in assay [2] was found to be 832; in assay [4], 2760.
Taken in the same sequence, the figures for ACTATTTTTAGACTTCCCCACCCCGCAGTTTCAAGG were 601, 554, 1270 and 1010.
For GGGGCAGGAAGTGGAGGTTTGAAGTGGTTTAGAGTA, in that order: 1740, 2310, 799 and 1350.
GAAACCCCATGGGCAGGATGTGGGTGAGCTGTCTGG: the figures for the ETS1 binding intensity in assay [1] and in assay [3] were 3380 and 5020, respectively. Also, the results for the RUNX1 binding intensity in assay [2] and in assay [4] were 742 and 1280, respectively.
With GAAATGAGAGAACGGAAACCACAAGTCAAGGGGCTT, the ETS1 binding intensity is 1460 in assay [1] and 2790 in assay [3]. Besides, the RUNX1 binding intensity in assay [2] was found to be 3620; in assay [4], 4480.
For TATCACATCCTGCCGGACAAAAAGGCCAAACCACCT, in that order: 536, 473, 919 and 1850.
In the case of CTGCGAGCTCAGAACGGAAACCACAGCAACTACCGT, the ETS1 binding intensity in assay [1] is 2170; in assay [3] it was 4260. Besides, the RUNX1 binding intensity in assay [2] was determined as 1070; in assay [4], 1550.
In the case of AACAACAGGATGCTCTCTAGTCTAACAGTGGTAACA, the ETS1 binding intensity in assay [1] was 847; in assay [3], 820. For the same sequence, the figures for the RUNX1 binding intensity in assay [2] and in assay [4] were 866 and 1020, respectively.
For GCGCGGCGCGACCGGACGCTGCGGGCGGGGAAGAGG, in that order: 3230, 5990, 734 and 929.
